Hits are enriched below; roughly 19% of the tested compounds scored in any of these assays.
IL1B secr inh: qHTS for Inhibitors of Inflammasome Signaling: IL-1-beta AlphaLISA Primary Screen; actives 4.7% (n = 360,000); THP-1 LPS/ATP IL-1B secretion, AlphaLISA, 16 h; active compounds read low; activity change, % at 57.5 µM; in the data active = activity change below about -50%; inconclusive = mostly about -30% to -49%
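Secreted IL-1B measured by AlphaLISA bead assay after 16 h compound exposure of THP-1 cells; compounds (final up to 57.5 uM) added 1 h before LPS (250 ng/mL) and ATP (1.25 mM) stimulation; lower signal means less secretion.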
TDP1 cell CPT: qHTS for Inhibitors of human tyrosyl-DNA phosphodiesterase 1 (TDP1): qHTS in cells in presence of CPT | Potency, µM (top dose mostly 46.2 µM), hits mostly inhibitors | chicken DT40 Tdp1-/-;hTDP1 cells + 20 nM CPT, ATP luminescence, 48 h | actives 12% (n = 420,000) | AID 686979, 2013; note: nearly all actives have a fitted effect of over 55% in size
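Chicken DT40 Tdp1-/- cells complemented with human TDP1, 400 cells/well, exposed to compounds plus 20 nM camptothecin for at least 48 h at 37 C; viability read as ATP content by CellTiter-Glo luminescence.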
HT1080-NT tox: qHTS for induction of synthetic lethality in tumor cells producing 2HG: qHTS for the HT-1080-NT fibrosarcoma cell line; Potency, µM (titrated, usually from 46.1 µM), most hits filed as cytotoxic; HT-1080-NT fibrosarcoma viability, CellTiter-Glo ATP luminescence, 48 h; AID 686970, 2013; actives 1.6% (n = 360,000);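 note: NT is the 2HG producing partner of a matched IDH1 knockdown line; nearly all actives have a fitted effect of over 55% in size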
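Toxicity toward the 2HG-producing NT line was scored as %Activity, normalised to DMSO and no-cell wells, from CellTiter-Glo luminescence after 48 hours' treatment.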
HT1080 IDH1KD tx: qHTS for induction of synthetic lethality in tumor cells producing 2HG: qHTS for the HT-1080-IDH1KD cell line; HT-1080 IDH1 knockdown viability, ATP luminescence, 48 h; actives 2% (n = 360,000); Potency, µM (series often up to 46.1 µM), most hits filed as cytotoxic; AID 686971, 2013
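CellTiter-Glo luminescence after 48 h compound exposure at 37 degrees C of IDH1-knockdown HT-1080 cells in 5% FBS RPMI. %Activity scaled between DMSO wells and cell-free media wells, with curves fitted and assigned curve classes.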
DT40 TDP1 no CPT: qHTS for Inhibitors of human tyrosyl-DNA phosphodiesterase 1 (TDP1): qHTS in cells in absence of CPT | actives 15% (n = 420,000) | DT40 Tdp1-/- hTDP1 cells, no CPT, ATP luminescence, 48 h | Potency, µM (doses to about 46.2 µM), usual class: inhibitors; note: nearly all actives have a fitted effect of over 55% in size
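Chicken DT40 Tdp1-/- cells stably complemented with human TDP1 were seeded at 400 cells/well with DMSO in place of 20 nM camptothecin. After compound pinning, cells grew at least 48 hr at 37 °C; viability read by CellTiter-Glo luminescence.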
A number is an active result; . = inactive; ? = inconclusive; / = no result given; [ ] = remark or other dose. Unless noted, calls come from the whole dose curve; as a rule, active = well fitted curve in the direction sought with a large enough effect; inconclusive = small, poorly fitted or top-dose-only effect, or another doubt; inactive = no such curve, though single readings can be large; an effect the other way counts as inactive or inconclusive.

SMILES	IL1B secr inh	TDP1 cell CPT	HT1080-NT tox	HT1080 IDH1KD tx	DT40 TDP1 no CPT
Cc1ccc2[nH]c(=O)c(CN(Cc3ccccc3Cl)C(=O)N3CCOCC3)cc2c1	?	?	.	.	21µM
CCOc1ccccc1-c1nc(-c2cc3ccccc3nc2OC)no1	.	16µM	.	.	23µM
Cc1ccccc1Nc1c(-c2cccs2)nc2cccc(C)n12	/	15µM	/	/	13µM
CCOc1cccc(N2CCN(CCNC(=O)Nc3ccc(C)cc3)CC2)c1C	-68.0	?	.	.	?
CCOC(=O)c1ccc(NC(=O)CCCn2c(=O)c3cccn3c3cccnc32)cc1	/	?	/	/	18µM
COc1ccc(OC)c(NC(=O)Cn2c(=O)n(Cc3nc(C)no3)c(=O)c3ccccc32)c1	/	.	/	/	.
CC12CC3CC(C)(C1)CC(C(=O)NNC(=O)c1ccncc1)(C3)C2	.	.	.	.	.
CC1(c2cccc(Br)c2)NC(=O)N(CC(=O)NC2CCCCC2)C1=O (stereo unspecified)	.	.	.	.	.
CCOC(=O)C1(CCCc2ccccc2)CCN(C(=O)CCN2CCCCC2=O)CC1	.	?	.	.	16µM
CCNc1ccc(S(=O)(=O)N2CCOCC2)cc1NCC(=O)Nc1cccc(Br)c1	.	7.31µM	.	.	2.59µM
CCOc1ccccc1C1CC(=O)Nc2cc3c(cc21)OCCO3 (stereo unspecified)	.	1µM	?	4.1µM	0.52µM
Cc1ccc(OCCn2cc(C(=O)c3ccco3)c3ccccc32)cc1C	/	14.6µM	/	/	18.4µM
CCOc1ncccc1C(=O)Nc1cccc(S(=O)(=O)N2CCOCC2)c1	.	.	.	.	.
CCCc1nc2ccccc2c(=O)n1CC(=O)c1ccccc1	.	?	.	.	.
Cc1ccc(S(=O)(=O)Nc2ccc3c(c2)C(=O)N([C@@H](C)CO)C[C@@H](C)[C@@H](CN(C)CC2CC2)OCCCC[C@@H](C)O3)cc1	.	?	.	.	?
COc1ccc([C@@H]2[C@@H]3C(=O)N(C(C)(C)C)C(=O)[C@@H]3[C@]3(Cc4ccc(Cl)cc4)C(=O)N(c4cccc(C)c4)C(=O)N23)cc1	.	.	.	.	.
C[C@H](CCC(=O)OCc1cn(CC(=O)c2ccc(O)cc2)nn1)C1CC[C@H]2[C@@H]3CC[C@@H]4C[C@H](O)CC[C@]4(C)[C@H]3C[C@H](O)[C@]12C (stereo partly specified)	.	?	?	?	?
COc1ccc(NS(=O)(=O)c2cc([N+](=O)[O-])ccc2NN=Cc2ccccc2OCC(=O)O)cc1	.	.	.	.	.
Cc1cccc(CSc2nc3cc(C(=O)NC4CCCC4)ccc3c(=O)n2Cc2ccccc2)c1	/	.	/	/	.
COC(=O)c1sc(NC(=O)COc2ccc(C)cc2)nc1C	-63	.	.	.	.
O=C(NCc1cccs1)c1ccc(Cn2c(SCc3cccc(F)c3)nc3cccnc32)cc1	/	25.9µM	/	/	18.4µM
Cc1nc(C(=O)N2CCC(C)(C(=O)NS(=O)(=O)C3CC3)C2)c(C)o1 (stereo unspecified)	.	.	.	.	.
Cc1noc(C)c1CCC(=O)N1CCCC(CCC(=O)NCc2ccccc2F)C1 (stereo unspecified)	.	?	.	.	.
O=S(=O)(Nc1ccc(F)cc1)c1ccc(NC(=S)Nc2ccccc2)cc1	?	?	.	.	.
NS(=O)(=O)c1cc(C(=O)OCC(=O)Nc2ccccc2[N+](=O)[O-])ccc1Cl	.	.	.	.	.
SMILES	IL1B secr inh	TDP1 cell CPT	HT1080-NT tox	HT1080 IDH1KD tx	DT40 TDP1 no CPT
COc1ccc(CCN2C(=O)CCC3=C2CCCC3=O)cc1OC	.	.	?	.	.
COc1cccc(OCc2cc(C(=O)NC(C)c3cnn(C)c3C)no2)c1 (stereo unspecified)	.	?	.	.	.
CCc1nc2ccc(C(=O)N(C)CCN(C)C)cn2c1N(C)Cc1cc2ccccc2s1	?	?	16µM	?	?
Cc1nc(C)c(-c2ccc(SCc3ccccc3C)nn2)s1	.	?	.	.	?
Clc1ccc(-c2nc3nc4ccccc4nc3n2Cc2ccco2)cc1	.	?	.	.	16µM
CCCCn1nnnc1C1(C)CCC(=O)N1CCc1ccc(OC)c(OC)c1 (stereo unspecified)	.	.	.	.	.
CCOC(=O)N1CCc2c(sc3c2C(=O)NC(c2ccc(C(=O)OC)cc2)N3)C1 (stereo unspecified)	/	7.31µM	/	/	13µM
CC(=O)N(C(C)=O)N1C(=O)c2cccc3c(N4CCOCC4)ccc(c23)C1=O	.	.	.	.	?
COc1cccc(CC2(CO)CCN(Cc3cccn3-c3cccnc3)CC2)c1	.	?	.	.	?
O=C(c1cccc(F)c1)N1CCC[C@@]2(CCN(c3ncccn3)C2)C1	/	.	/	/	.
COc1cccc2oc(-c3ccco3)cc(=O)c12	-101	21µM	.	.	15µM
CCOC1CCCc2oc(-c3ccsc3)c(-c3cnc(OC)nc3)c21 (stereo unspecified)	.	?	.	.	23.1µM
COC1C(O)C(CO)OC1n1cnc2c(=O)[nH]c(N)nc21 (stereo unspecified)	/	.	/	/	.
CCOC(=O)c1ccccc1NC(=O)c1cc2c(=O)oc3ccc(C)cc3c2s1	/	.	/	/	.
O=C(NN1C(=O)C2C3C=CC([C@@H]2C1=O)C31CC1)c1ccccc1 (stereo partly specified)	.	.	.	.	.
COc1ccc(-c2nnn(CC(=O)Nc3ccc4c(c3)OCCO4)n2)cc1OC	.	.	.	.	.
COc1cc2ccccc2cc1C(=O)N/N=C/c1cccnc1	.	15µM	.	?	?
CN(c1ccc(C(=O)N2CCN(Cc3ccccc3)CC2)cc1)S(=O)(=O)c1ccc(Cl)cc1	/	?	.	?	16.4µM
CN1CCN(c2nc3c(c(=O)n(C)c(=O)n3C)n2Cc2ccccc2)CC1	.	.	.	.	.
CC(/C=C/c1ccc2c(c1)OCO2)=N/NC(=O)c1cccnc1	.	.	.	.	?
Cc1nc2ccc(C(=O)N(C)Cc3ccco3)cn2c1N(C)C(=O)CCc1ccccc1	.	?	.	.	.
O=C(O)C1CC=CCC1C(=O)Nc1ccc(S(=O)(=O)N2CCCc3ccccc32)cc1 (stereo unspecified)	.	.	?	5.62µM	?
Cc1ccc(C2CC(c3cccs3)=NN2C(=O)CCl)cc1 (stereo unspecified)	-106	2.6µM	4.6µM	4.1µM	2.9µM
CCOC(CNC(=O)Cc1c(C)nc2c(-c3ccccc3)c(C)nn2c1C)OCC	.	.	.	.	?
C#CCOc1ccc(-c2nnc(Nc3ccc(NC(C)=O)cc3)c3ccccc23)cc1	/	?	/	/	16µM
Cc1ccccc1C(=O)N1CCC(C(=O)N(C)CCOc2ccccc2)CC1	.	?	.	.	?
O=C(Nc1cccc(Cl)c1)c1cc(S(=O)(=O)N2CCCc3ccccc32)ccc1F	/	10.3µM	/	/	4.11µM
CC(=O)c1cccc(Nc2nn(-c3ccc(OC(F)(F)F)cc3)nc2C(C)=O)c1	/	?	/	/	.
CCOC(=O)c1cccc(NC(=O)CCc2c(C)nn(-c3ccc(N4CCCCC4)nn3)c2C)c1	/	?	/	/	23µM

Screening results: PubChem, National Center for Advancing Translational Sciences (NCATS)
